RAD52 inh: inhibitors of human RAD52 DNA annealing; 360,000 compounds, 0.46% hits; recombinant RAD52 DNA annealing, FRET fluorescence; inhibition, % at 18.7 µM; P43351;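 active = every replicate showing at least 50% inhibition; inconclusive = mean inhibition at least 50% but not in every replicate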
Target sequence (P43351 whole entry, looked up): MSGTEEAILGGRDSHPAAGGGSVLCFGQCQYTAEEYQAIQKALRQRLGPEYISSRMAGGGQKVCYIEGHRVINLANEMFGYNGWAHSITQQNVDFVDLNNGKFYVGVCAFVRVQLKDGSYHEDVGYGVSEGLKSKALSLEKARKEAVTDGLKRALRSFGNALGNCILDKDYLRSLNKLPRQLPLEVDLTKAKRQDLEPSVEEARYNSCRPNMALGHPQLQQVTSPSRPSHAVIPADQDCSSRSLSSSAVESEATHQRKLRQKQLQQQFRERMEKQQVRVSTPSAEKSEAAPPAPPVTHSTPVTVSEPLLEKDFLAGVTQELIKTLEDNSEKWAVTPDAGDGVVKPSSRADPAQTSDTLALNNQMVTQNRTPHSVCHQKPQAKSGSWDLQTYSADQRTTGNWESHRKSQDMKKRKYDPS
INS-1E GSIS act: primary screen for activators of insulin secretion dependent on glucose, INS-1E cells, GLuc reporter luminescence; 370,000 compounds, 0.61% hits; INS-1E GLuc reporter insulin secretion, 2-3 h; activation, % at 16.6 µM; AID 743287;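 active = lowest replicate activation of at least 40%, so every replicate reaches that level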;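 note: 0% = median of neutral control wells and 100% = median of IBMX positive control wells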
RAD54 inh: RAD54 (human) branch migration inhibition | inhibition, % at 10.4 µM | AID 602329 | RAD54 Holliday junction branch migration, FAM/BHQ fluorescence | 360,000 compounds, 0.14% hits;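 active = mean normalized replicate activity at least 40 and at least half of replicates scoring 40 or more; inconclusive = only one of the two criteria met; inactive = mean below 40 and under half of replicates reaching 40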;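 note: 0% = median of neutral control wells and 100% = median of positive control wells; inhibitors cause a drop in the FAM fluorescence signal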
dFosB act-1: mouse delta FosB homodimer activation; P13346; purified delta FosB, TAMRA-CDK5 oligo fluorescence polarization; percent of positive-control signal above neutral wells; activation, % at 25 µM; 340,000 compounds, 0.99% hits;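 active = mean activation above about 17%, with every replicate also reaching it, limit read from the data, passing the limit was not always enough; inconclusive = only one of the two conditions met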
Target sequence (P13346 whole entry, looked up): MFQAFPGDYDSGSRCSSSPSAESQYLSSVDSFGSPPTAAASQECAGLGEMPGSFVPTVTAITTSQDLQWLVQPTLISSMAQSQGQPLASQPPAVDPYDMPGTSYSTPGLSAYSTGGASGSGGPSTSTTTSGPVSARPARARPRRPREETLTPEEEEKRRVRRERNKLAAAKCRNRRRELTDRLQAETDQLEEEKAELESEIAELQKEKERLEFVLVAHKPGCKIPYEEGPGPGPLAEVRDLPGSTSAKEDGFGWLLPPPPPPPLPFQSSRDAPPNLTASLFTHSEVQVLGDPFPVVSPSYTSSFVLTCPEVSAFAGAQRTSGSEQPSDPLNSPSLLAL
DENV2 CPE: inhibitors of DENV2 cytopathic effect. DENV2-infected cells, cytopathic effect rescue, plate reader. CPE inhibition, % at 9.99 µM. 350,000 compounds, 1.7% hits. AID 651640; in the data active = CPE inhibition above about 20%, passing the limit was not always enough; inconclusive = no clear call, values can overlap the other calls; tested in BHK-21 cells;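 note: 0% = median of neutral control wells and 100% = median of positive control wells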
AF4-AF9 inh: MLL-AF4/AF9 protein interaction inhibition. inhibition, % at 10 µM. AlphaScreen, biotin-AF4 peptide binding to FLAG-AF9. AID 651704. 350,000 compounds, 0.47% hits. P42568;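 active = every replicate reaching a set inhibition limit, whatever the replicate mean, cut at about 25% in these data; inconclusive = mean inhibition reaches that limit but some replicates miss it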;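 note: 0% = plate neutral control median and 100% = total signal loss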
dFosB act-2: activators of mouse delta FosB homodimer DNA binding | purified delta FosB, TAMRA-CDK5 oligo fluorescence polarization; normalised: neutral wells 0, positive control 100 | shares compounds with dFosB act-1 | 2,400 tested, under 10 active | AID 588690 | activation, % at 24.9 µM;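 active = highest replicate activation at or above 34% and every replicate reaching that threshold; inconclusive = meets only one of the two criteria; inactive = meets neither criterion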;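 note: higher polarization means more probe DNA bound by delta FosB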
DNA binding: binds DNA, flagging false Rad54 inhibitor hits. shares compounds with RAD54 inh. Acridine orange-DNA displacement, fluorescence polarization, 20 min. AC50, µM (titrated, usually from 35 µM), without a hit: at the highest dose activity change, negative = DNA binding. 460 compounds, 8% hits;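 active = signal drop giving an AC50 within twice the top valid tested concentration of each sample, actives reach about 35 µM in these data; inactive = activity opposite to expected, plus the rest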;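 note: polarization loss reports compound binding to salmon sperm DNA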
RAD52 DNA ctr: DNA binding artifact in RAD52 counter-screen | Salmon sperm DNA/acridine orange FP displacement | AC50, µM | 1,000 compounds, 8% hits | AID 652128 | shares compounds with RAD52 inh;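 active = fitted half-maximal concentration for signal loss at or below twice the highest dose tested, in every separate run, actives reach about 64 µM in these data; inconclusive = runs disagree, or flat partial signal loss, or poor fit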
* marks the source's active call; other numbers are inactive results; i = inactive; ? = inconclusive; . = no result shown. Rows were chosen to be rich in hits. Some 3.1% of all compounds tested hit in one or more screens of this group.

SMILES	RAD52 inh	INS-1E GSIS act	RAD54 inh	dFosB act-1	DENV2 CPE	AF4-AF9 inh	DNA binding	others
Cc1ccc2nc(Cl)c3cc(C(=O)NCCCN4CCCC4)sc3c2c1	79.1*	9.4	78.6*	-92.3	0.2	9.2	-20.0%	RAD52 DNA ctr=48.5µM*
O=C(Nc1cccc(F)c1)N1CC(=O)N2[C@@H](CO)[C@H](c3ccc(C#CC4CC4)cc3)[C@@H]2C1	-9.8	-13.7	.	.	8.5	-0.6	.
COc1ccccc1Nc1nc(NCCCN(C)C)nc(N)c1[N+](=O)[O-]	94.7*	-13.9	77.0*	?	-2.7	14.8	-19.3%	RAD52 DNA ctr=i
COc1cc(C)c2sc3ccccc3c(=O)c2c1NCCN(C)C	94.5*	-9.2	92.8*	.	-1.8	44.7*	9.33µM*	RAD52 DNA ctr=17.5µM*
CNC[C@@H]1Oc2c(NS(=O)(=O)c3ccc(Cl)cc3)cccc2C(=O)N([C@H](C)CO)C[C@H]1C	0.8	9.7	5.8	.	-6.4	-0.4	.
CN(C)CCNC(=O)c1cc2c(s1)-c1ccccc1OC2	26.0	15.0	21.3	-3.3	-4.5	-3.7	.
CCOc1cc2[nH]c(=S)n(Cc3ccc(C(=O)NCCCN(CC)CC)cc3)c(=O)c2cc1OCC	67.4*	-4.0	51.1*	29.7*	9.4	9.2	-12.6%	dFosB act-2=4.9;RAD52 DNA ctr=i
CN(C)CCCn1c(SCC(=O)N2c3ccccc3Sc3ccccc32)nc2ccccc2c1=O	69.0*	-10.8	5.7	24.5*	.	?	.	dFosB act-2=0.3;RAD52 DNA ctr=i
Cc1nc2ccccc2c2oc(C(=O)NCCN3CCCCC3C)cc12 (stereo not drawn)	-5.3	.	52.4*	-19.0	11.9	-5.8	-18.9%
Cc1noc(C)c1NC(=O)N(C)C[C@H]1Oc2ccc(NS(=O)(=O)c3cccs3)cc2C(=O)N([C@@H](C)CO)C[C@H]1C	4.0	13.5	-11.7	.	-3.1	-12.7	.
Cc1ccc2nc3c(cc(C(=O)NCCN4CCOCC4)c(=N)n3CCCN3CCOCC3)c(=O)n2c1	.	.	65.9*	8.4	.	.	-15.4%
Cc1cc(C)c2sc(N(CCCN(C)C)C(=O)CN3C(=O)c4ccccc4C3=O)nc2c1	66.5*	.	41.3	30.7*	-1.0	24.6	.	dFosB act-2=-15.4;RAD52 DNA ctr=i
CCC1CCCCN1CCCNC(=O)c1ccc2c(c1)NC(=O)CS2 (stereo not drawn)	-22.9	14.5	-22.8	-0.1	9.5	7.9	.
CCCN1CCN(CCCNC(=S)Nc2ccc3nc(N4CCN(CC)CC4)cc(C)c3c2)CC1	99.4*	-9.2	109.8*	8.1	-2.3	7.7	1.6%	RAD52 DNA ctr=i
COc1ccc(-c2nn(C)c3sc(C(=O)NCCN(C)C)cc23)cc1OC	101.0*	6.3	96.5*	50.6*	-1.9	2.8	-15.5%	RAD52 DNA ctr=i
CCCN1CCN(CCCNC(=O)c2cc3c(=O)n(C)c4ccccc4c3n2C)CC1	26.4	2.5	?	-29.0	-2.7	-3.2	-3.4%
Cc1cc(C)c(NC(=O)Nc2ccccc2)c(Cl)c1	.	59.7	.	-4.1	.	.	.
Cc1ccc2c(c1)c1nc3ccccc3nc1n2CCN1CCOCC1	.	.	63.4*	-46.4	.	.	2.0%
COC(=O)Nc1nnc(COc2ccccc2)s1	3.8	-2.1	?	.	-1.5	-2.7	2.7%
O=C(NN1CCOCC1)c1cc(-c2ccc(Cl)c(Cl)c2)nc2ccccc12	.	-14.2	?	-13.6	.	.	7.1%
COC(=O)C1=C(C)Nc2nc3ccccc3n2C1c1ccccc1F (stereo not drawn)	-14.8	.	?	.	-0.6	-2.1	-12.5%
COc1cc2c(C#N)c(N3CCN(C)CC3)nc(N)c2c(N)n1	.	.	71.1*	15.4	.	.	-17.3%
CC(=O)N(C)C[C@H]1Oc2cc(C3=CCCCC3)ccc2S(=O)(=O)N([C@@H](C)CO)C[C@@H]1C	.	6.6	.	.	.	.	.
Cc1ccc(-c2nc(NCCN3CCOCC3)c3ccccc3n2)cc1	.	.	?	-19.2	.	.	-6.9%
CCN1CCN(c2nn3c(=O)c4ccccc4nc3c3ccccc23)CC1	.	.	57.0*	-83.8	.	.	i
SMILES	RAD52 inh	INS-1E GSIS act	RAD54 inh	dFosB act-1	DENV2 CPE	AF4-AF9 inh	DNA binding	others
Cc1ccc(Nc2cc(C)nc3c(C)cccc23)cc1	10.0	21.6	?	2.3	?	5.3	-5.7%
Cc1ccc2ccc(C(Nc3ccccc3)c3ccc(C(C)C)cc3)c(O)c2n1 (stereo not drawn)	-15.2	-0.3	.	.	-4.7	.	.
Cc1noc(C)c1NC(=O)N(C)C[C@H]1Oc2ccc(NC(=O)Cc3cn(C)c4ccccc34)cc2C(=O)N([C@@H](C)CO)C[C@H]1C	-11.6	22.6	-44.8	.	-4.1	-9.5	.
COc1ccccc1S(=O)(=O)N[C@H]1CC[C@@H](CCn2cc(C3CCCC3)nn2)O[C@H]1CO	-7.1	-12.7	.	.	13.1	-1.0	.
O=S(=O)(c1ccc(-c2nnc(SCc3ccccc3)o2)cc1)N1CCCC1	.	.	?	1.3	.	.	7.8%
Cc1cc2ccc3ccccc3c2cc1CN(C)C	41.9	-0.6	51.9*	-17.6	3.8	.	-14.1%
COc1ccc(-n2nc(C(=O)Nc3ccc4c(c3)OCO4)c3c4ccccc4n(C)c3c2=O)cc1	.	.	1.5	6.2	.	.	.
CCO[C@@H]1OC(C(=O)NC2CC2)=C[C@H](C2CCCCC2)[C@H]1CCCO	.	-11.7	-3.5	-4.8	.	.	.
CCOC(=O)c1c(CN2CCCCC2)n(C)c2cc(Br)c(OC)cc12	.	.	?	12.1	.	.	-16.6%
O=c1cc(CSc2n[nH]c(=O)n2C2CC2)c2ccc(O)cc2o1	-1.5	11.8	?	.	-1.5	-1.6	-1.6%
CN1CCN(c2nc(-c3ccccn3)nc3ccccc23)CC1	.	.	?	-14.6	.	.	8.8%
C[C@@H](O)C#Cc1cnc2c(c1)C(=O)N([C@@H](C)CO)C[C@H](C)[C@H](CN(C)C(=O)CN1CCOCC1)O2	-6.6	30.4	-0.1	.	-2.1	-3.2	.
C[C@H]1CN([C@@H](C)CO)C(=O)c2cccc(NS(=O)(=O)c3ccc(F)cc3)c2O[C@H]1CN(C)Cc1ccc(C(F)(F)F)cc1	.	-18.8	.	.	.	-2.5	.
CCCNC(=O)N1C[C@@H](O)COC[C@@H]2O[C@@H](CC(=O)N3CCCCC3)CC[C@H]21	3.8	-3.9	-0.4	.	10.2	-0.5	.
CCOc1ccc(CCNC(=O)CN2C(=O)NC3(CCCCCC3)C2=O)cc1OCC	-16.0	1.6	1.3	-3.4	0.0	-1.7	.
CN1C(=O)c2cc(NC(=O)C3CCCC3)ccc2OC[C@H]2O[C@@H](CC(=O)NCC3CC3)CC[C@H]21	3.1	0.2	-6.1	.	-2.3	-0.4	.
Cc1noc(C)c1NC(=O)N[C@@H]1CC[C@@H](CC(=O)NCc2ccc(Cl)c(Cl)c2)O[C@@H]1CO	-0.4	3.8	0.3	.	-3.1	0.8	.
COc1cccc2sc(N(CCCN(C)C)C(=O)c3ccc(S(=O)(=O)N4CCc5ccccc5C4)cc3)nc12	70.0*	-44.3	16.7	30.1*	6.0	28.7*	.	dFosB act-2=1.3;RAD52 DNA ctr=i
COc1cc2nc(N3CCNCC3)nc(N)c2cc1OC	.	.	64.2*	-73.5	.	.	-9.3%

Screening data (PubChem BioAssay)
